From PubChem BioAssay (Tox21)
Values joined by “and” are separate entries in the source; they are usually repeats but may differ in a detail not shown here. Equal entries are not always repeated. Inconclusive results are not listed. A call without a number means that no potency is given here. The source holds several records for some structures; these can differ, active in one and inactive in another. Active and inactive are the calls of the source. Unless noted, calls come from the whole dose curve.

Legend:
[1] = Nuclear factor erythroid 2-related factor 2/antioxidant responsive element (Nrf2/ARE) small molecule agonists: qHTS cell viability counter screen in human keratinocytes (AID 1919968; active = well fitted curve in the direction sought with a large enough effect in the repeat runs; an effect the other way counts as inactive or inconclusive; note: nearly all actives have a fitted effect of over 55% in size; note: potency is the fitted concentration of half-maximal effect)
Procedure, shortened: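 In human HaCaT keratinocytes stably expressing an ARE-driven luciferase, compound exposure lasted 23 h at 37 C under 5% CO2. Viable cells are quantified with a protease-based fluorogenic reagent (CellTiter-Fluor) read 1 h after addition.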

[2] = Nuclear factor erythroid 2-related factor 2/antioxidant responsive element (Nrf2/ARE) small molecule agonists: luciferase reporter gene qHTS assay in human keratinocytes (AID 1919969); note: nearly all actives have a fitted effect of over 35% in size; note: potency is the fitted concentration of half-maximal effect
[3] = target: Gonadotropin-releasing hormone receptor (Homo sapiens) (UniProt P30968); assay: Human gonadotropin-releasing hormone receptor (GnRHR) small molecule agonists, calcium flux assay in GnRHR-HEK293 cells (AID 1920063); note: nearly all actives have a fitted effect of over 35% in size
Chain of Gonadotropin-releasing hormone receptor (Homo sapiens) (P30968 whole entry, looked up): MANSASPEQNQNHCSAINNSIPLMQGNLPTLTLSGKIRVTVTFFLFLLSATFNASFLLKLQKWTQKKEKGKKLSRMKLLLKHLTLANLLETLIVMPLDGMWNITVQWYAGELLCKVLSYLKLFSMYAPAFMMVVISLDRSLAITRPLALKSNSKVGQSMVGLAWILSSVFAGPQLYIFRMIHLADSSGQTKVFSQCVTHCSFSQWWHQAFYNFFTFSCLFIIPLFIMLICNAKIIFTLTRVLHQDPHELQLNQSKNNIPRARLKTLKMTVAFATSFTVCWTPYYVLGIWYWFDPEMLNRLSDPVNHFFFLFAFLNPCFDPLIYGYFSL
Procedure, shortened: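 Intracellular calcium rise is the read-out: engineered human GnRHR HEK293 cells, dye-loaded, are exposed to DMSO-dissolved compounds and fluorescence at Ex/Em 480/540 is tracked for 3 min.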

[4] = target: KiSS-1 receptor (Homo sapiens) (UniProt Q969F8); assay: Human kisspeptin (KISS1R) small molecule agonists, calcium flux assay in KISS1R-HEK293 cells (AID 1920064; active = well fitted curve in the direction sought with a large enough effect in the repeat runs; an effect the other way counts as inactive or inconclusive)
Chain of KiSS-1 receptor (Homo sapiens) (Q969F8 whole entry, looked up): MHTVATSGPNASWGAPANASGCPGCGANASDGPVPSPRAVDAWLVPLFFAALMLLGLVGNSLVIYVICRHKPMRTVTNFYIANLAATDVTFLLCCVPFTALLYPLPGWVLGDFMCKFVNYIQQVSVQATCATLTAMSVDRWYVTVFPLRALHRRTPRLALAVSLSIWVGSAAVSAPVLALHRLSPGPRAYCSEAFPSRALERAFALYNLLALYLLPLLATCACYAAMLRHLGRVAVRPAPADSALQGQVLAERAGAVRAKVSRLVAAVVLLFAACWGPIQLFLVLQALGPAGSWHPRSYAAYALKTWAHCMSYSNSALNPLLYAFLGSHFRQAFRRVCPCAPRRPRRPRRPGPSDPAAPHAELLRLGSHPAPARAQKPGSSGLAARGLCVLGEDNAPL
Procedure, shortened: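 Concentration-response testing used 15 concentrations in triplicate on human KISS1R-expressing HEK293 cells. Calcium-dependent fluorescence (Ex/Em 480/540) was followed kinetically for 3 min after compound transfer.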

[5] = G protein-coupled receptor (GPCR) small molecule agonists, calcium flux assay: HEK293 wild type cell line counter screen (AID 1920065)
Procedure, shortened: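 Fluorescence intensity signals activation. After overnight (18 h) culture and a 1 h calcium dye load at 37 C, compounds are added by pin tool and the plate read at 480/540 nm for 3 min in 1 s steps.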

[6] = p53 small molecule agonists, cell-based qHTS assay with human liver microsomes: qHTS cell viability counter screen (AID 1963579); note: nearly all actives have a fitted effect of over 45% in size
Procedure, shortened: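 Luminescent CellTiter-Glo read-out, 30 min at room temperature, gauged cytotoxicity in p53RE-bla cells exposed 16 h at 37 C to DMSO-dissolved compounds with metabolic activation by human liver microsomes and NADPH, each 0.5 mg/mL final.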

[7] = p53 small molecule agonists, cell-based qHTS assay with rat liver microsomes: qHTS cell viability counter screen (AID 1963580); note: nearly all actives have a fitted effect of over 45% in size
Procedure, shortened: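 Counter screen for cytotoxicity under metabolic activation: rat liver microsomes and NADPH, 0.5 mg/mL final each, added with compounds to p53RE-bla HCT-116 cells; 16 h at 37 C, then ATP luminescence read.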

[8] = p53 small molecule agonists, cell-based qHTS assay: qHTS cell viability counter screen (AID 1963581); note: nearly all actives have a fitted effect of over 45% in size; note: potency is the fitted concentration of half-maximal effect
Procedure, shortened: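 Luminescence from CellTiter-Glo, reflecting ATP content, serves as the cytotoxicity measure; it is taken after the 2 h reporter substrate step in HCT-116 p53RE-bla cells dosed for 16 h at 37 C.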

[9] = target: 5-hydroxytryptamine receptor 2A (Homo sapiens) (UniProt P28223); assay: 5-hydroxytryptamine receptor 2A (HTR2A) small molecule antagonists, cell-based qHTS assay (AID 1963586); note: nearly all actives have a fitted effect of over 45% in size
Chain of 5-hydroxytryptamine receptor 2A (Homo sapiens) (P28223 whole entry, looked up): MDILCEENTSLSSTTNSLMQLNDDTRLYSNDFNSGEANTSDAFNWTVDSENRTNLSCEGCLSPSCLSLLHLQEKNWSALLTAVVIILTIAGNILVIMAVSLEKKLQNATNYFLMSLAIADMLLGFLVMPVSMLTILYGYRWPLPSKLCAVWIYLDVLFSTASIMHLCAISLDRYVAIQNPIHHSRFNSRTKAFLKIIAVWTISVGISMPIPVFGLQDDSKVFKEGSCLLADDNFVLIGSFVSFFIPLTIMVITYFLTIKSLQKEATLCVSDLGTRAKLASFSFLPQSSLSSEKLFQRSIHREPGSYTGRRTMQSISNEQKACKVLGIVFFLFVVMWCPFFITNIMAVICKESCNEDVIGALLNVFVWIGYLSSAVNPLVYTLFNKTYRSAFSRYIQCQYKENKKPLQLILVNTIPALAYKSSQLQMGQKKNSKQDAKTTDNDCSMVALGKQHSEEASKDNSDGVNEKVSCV
Procedure, shortened: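 CHO cells stably expressing human HTR2A were plated for 18 h at 37 C, then loaded with calcium dye for 1 h. Compounds were preincubated 5 min at room temperature before DOI (4 nM solution) was added. Kinetic fluorescence was read for 3 min.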

[10] = target: Muscarinic acetylcholine receptor M1 (Homo sapiens) (UniProt P11229); assay: Cholinergic receptor muscarinic 1 (CHRM1) small molecule antagonists, cell-based qHTS assay (AID 1963588); note: nearly all actives have a fitted effect of over 40% in size
Chain of Muscarinic acetylcholine receptor M1 (Homo sapiens) (P11229 whole entry, looked up): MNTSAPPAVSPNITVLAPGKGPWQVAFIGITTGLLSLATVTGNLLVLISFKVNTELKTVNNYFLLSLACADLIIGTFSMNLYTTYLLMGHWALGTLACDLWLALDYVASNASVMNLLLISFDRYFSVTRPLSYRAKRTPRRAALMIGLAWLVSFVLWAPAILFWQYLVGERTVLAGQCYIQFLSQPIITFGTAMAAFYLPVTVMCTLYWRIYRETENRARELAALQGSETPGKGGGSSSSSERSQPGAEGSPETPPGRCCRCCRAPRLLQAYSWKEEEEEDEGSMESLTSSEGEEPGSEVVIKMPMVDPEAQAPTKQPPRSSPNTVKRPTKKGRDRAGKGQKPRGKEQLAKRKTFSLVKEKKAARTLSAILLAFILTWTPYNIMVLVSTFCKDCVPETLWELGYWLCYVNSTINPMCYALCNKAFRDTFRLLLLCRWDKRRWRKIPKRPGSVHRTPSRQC
Procedure, shortened: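 Compounds were tested at 15 concentrations in three independent runs. Dye-loaded CHRM1-CHO cells were exposed 5 min at room temperature before stimulation by acetylcholine added at 50nM. Intracellular calcium was read kinetically on FDSS for 3 min.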

[11] = target: Muscarinic acetylcholine receptor M1 (Homo sapiens) (UniProt P11229); assay: Cholinergic receptor muscarinic 1 (CHRM1) small molecule agonists, cell-based qHTS assay (AID 1963589); note: nearly all actives have a fitted effect of over 35% in size
Procedure, shortened: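 Fluorescent calcium dye reports M1 activation in stably transfected CHO cells. Compounds, 15 concentrations, added after 1 h dye loading at 37 C; kinetic reading at 1 sec intervals.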

[12] = cAMP Responsive Elements (CRE) small molecule antagonists, cell-based qHTS assay (AID 1963591; active = well fitted inhibition curve with a large enough effect in the signal ratio in the repeat runs, not every such curve was filed as active; the % refers to the signal ratio)
Procedure, shortened: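 Stimulation used NKH477 at a final 0.25 uM for 3 h in compound-treated CRE-bla HEK293T cells, seeded 18 h beforehand. Reporter activity was measured with LiveBLAzer B/G FRET substrate after 2 h at room temperature.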

[13] = target: Beta-2 adrenergic receptor (Homo sapiens) (UniProt P07550); assay: Adrenergic beta2 receptor (ADRB2) small molecule antagonists, cell-based qHTS assay (AID 1963592); note: series mostly up to about 92 µM; nearly all actives have a fitted effect of over 50% in size
Chain of Beta-2 adrenergic receptor (Homo sapiens) (P07550 whole entry, looked up): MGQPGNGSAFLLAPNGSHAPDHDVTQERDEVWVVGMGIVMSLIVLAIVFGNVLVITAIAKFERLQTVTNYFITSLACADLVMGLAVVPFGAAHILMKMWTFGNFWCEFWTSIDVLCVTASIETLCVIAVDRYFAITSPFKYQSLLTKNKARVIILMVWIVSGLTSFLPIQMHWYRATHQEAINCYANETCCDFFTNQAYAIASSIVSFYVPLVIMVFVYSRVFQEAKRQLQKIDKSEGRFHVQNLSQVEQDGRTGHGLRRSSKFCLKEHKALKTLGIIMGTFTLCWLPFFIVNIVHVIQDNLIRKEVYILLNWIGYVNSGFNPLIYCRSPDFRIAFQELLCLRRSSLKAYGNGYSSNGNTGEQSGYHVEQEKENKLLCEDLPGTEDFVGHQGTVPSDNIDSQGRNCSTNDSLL
Procedure, shortened: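 Assay format: CHO-ADRB2 cells, 18-20hr seeding at 37C/5% CO2, then compound plus 1nM isoproterenol agonist mix for 0.5hr RT. Homogeneous time-resolved fluorescence cAMP detection after 1hr, expressed as 665/615 nm ratio.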

[14] = target: Beta-2 adrenergic receptor (Homo sapiens) (UniProt P07550); assay: Adrenergic beta2 receptor (ADRB2) small molecule agonists, cell-based qHTS assay (AID 1963593);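 note: CHO cells stably overexpressing human ADRB2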
Procedure, shortened: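 CHO cells stably over-expressing ADRB2 were plated overnight at 37C, then dosed with compounds plus a stimulation mix containing 100uM IBMX and 25uM Ro-20-1724 for 0.5hr at room temperature. cAMP was measured by HTRF competition, 1hr.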

[15] = target: D(2) dopamine receptor (Homo sapiens) (UniProt P14416); assay: Dopamine D2 receptor (DRD2) small molecule antagonists, cell-based qHTS assay (AID 1963595; active = well fitted inhibition curve with a large enough effect in the signal ratio in the repeat runs, with a control signal flat; the % refers to the signal ratio)
Chain of D(2) dopamine receptor (Homo sapiens) (P14416 whole entry, looked up): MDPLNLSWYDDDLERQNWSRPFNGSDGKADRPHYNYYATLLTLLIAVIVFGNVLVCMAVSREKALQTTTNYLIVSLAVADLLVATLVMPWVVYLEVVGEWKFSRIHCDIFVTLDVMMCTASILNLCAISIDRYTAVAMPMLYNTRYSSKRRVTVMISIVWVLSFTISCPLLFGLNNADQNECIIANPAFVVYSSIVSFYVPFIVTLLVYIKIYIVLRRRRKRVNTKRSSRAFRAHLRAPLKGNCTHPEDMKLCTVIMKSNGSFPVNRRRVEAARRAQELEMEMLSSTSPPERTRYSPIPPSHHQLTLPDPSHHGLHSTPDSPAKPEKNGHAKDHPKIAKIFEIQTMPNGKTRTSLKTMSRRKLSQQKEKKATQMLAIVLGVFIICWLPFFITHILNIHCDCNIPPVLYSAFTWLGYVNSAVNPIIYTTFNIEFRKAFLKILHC
Procedure, shortened: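 Readout: HTRF cAMP, cAMP-d2 competing with cellular cAMP for anti-cAMP cryptate, read after 1 h. Cells: DRD2-HEK293. Conditions: 0.1 mM Ro20-1724, 12 nM quinpirole, 200 nM NKH477, 30 min RT.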

[16] = target: 5-hydroxytryptamine receptor 2A (Homo sapiens) (UniProt P28223); assay: 5-hydroxytryptamine receptor 2A (HTR2A) small molecule agonists, cell-based qHTS assay (AID 1963587); note: nearly all actives have a fitted effect of over 30% in size
Procedure, shortened: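 HTR2A-CHO cells, plated 18 h at 37 C/5% CO2, dye-loaded 1 h at 37 C; compounds in DMSO added by pin tool (agonist mode). Intracellular calcium flux read as kinetic fluorescence on FDSS over 2 min at 1 s intervals.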

[17] = cAMP Responsive Elements (CRE) small molecule agonists, cell-based qHTS assay (AID 1963590)
Procedure, shortened: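 Compound exposure lasted 3 h at 37 C/5% CO2 in CRE-bla HEK 293T cells grown in assay medium with 10% dialyzed FBS and 25 mM HEPES. Reporter signal came from LiveBLAzer B/G FRET substrate, 2 h, room temperature.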

[18] = target: D(2) dopamine receptor (Homo sapiens) (UniProt P14416); assay: Dopamine D2 receptor (DRD2) small molecule agonists, cell-based qHTS assay (AID 1963594); note: nearly all actives have a fitted effect of over 35% in size
Procedure, shortened: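 HEK293 cells stably expressing DRD2 were cultured 24 h at 37 C, then given Ro20-1724 (0.1 mM final) and compounds for 10 min at room temperature. NKH477 (200nM) was then added for 30 min. cAMP was read by HTRF.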

[19] = p53 small molecule agonists, cell-based qHTS assay (AID 1963582; active = well fitted activation curve with a large enough effect in the signal ratio in the repeat runs, not every such curve was filed as active; the % refers to the signal ratio)
Procedure, shortened: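 After plating, p53RE-bla cells sat 5 h in the incubator; compounds or DMSO vehicle were pinned in; a 16 h incubation at 37 C followed; FRET substrate was added and, 2 h later at RT, fluorescence was measured.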

[20] = p53 small molecule agonists, cell-based qHTS assay with rat liver microsomes (AID 1963578)
Procedure, shortened: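 Rat liver microsome activation: microsomes 0.5 mg/mL, NADPH 0.5 mg/mL final; p53RE-bla cells, 16 h 37 C; LiveBLAzer readout, 2 h RT dark.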

Structure (SMILES)	Potency [1]	Potency [2]	Potency [3]	Potency [4]	Potency [5]	Potency [6]	Potency [7]	Potency [8]	Potency [9]	Potency [10]	Potency [11]	Potency [12]	Potency [13]	Potency [14]	Potency [15]	Potency [16]	Potency [17]	Potency [18]	Potency [19]	Potency [20]
Cc1c(N(C)C)c(=O)n(-c2ccccc2)n1C	inactive	69.8 µM (active) and inactive	inactive	inactive	inactive	inactive	inactive	inactive	inactive	inactive	inactive	inactive	inactive	inactive	inactive	–	–	–	–	–
CCCCCCCCCC(=O)OC	inactive	inactive	inactive	inactive	inactive	inactive	inactive	inactive	inactive	inactive	inactive	inactive	inactive	inactive	inactive	inactive	inactive	inactive	–	–
CNC(=O)Oc1ccc2c(c1)[C@]1(C)CCN(C)[C@@H]1N2C	inactive	inactive	inactive	inactive	inactive	inactive	inactive	inactive	–	–	–	inactive	inactive	inactive	inactive	–	inactive	–	inactive	–
N#Cc1ccccc1	inactive	inactive	inactive	inactive	inactive	–	inactive	inactive	–	inactive	inactive	inactive	inactive	–	inactive	inactive	inactive	inactive	inactive	inactive
O=C1NC(=O)c2ccccc21	inactive	inactive	inactive	inactive	inactive	inactive	inactive	inactive	inactive	inactive	inactive	–	–	inactive	inactive	inactive	–	–	–	–
C1CCCNCC1	inactive	inactive	inactive	inactive	inactive	inactive	inactive	inactive	inactive	inactive	inactive	inactive	inactive	inactive	inactive	inactive	inactive	inactive	–	–
Cc1cn([C@H]2C=C[C@@H](CO)O2)c(=O)[nH]c1=O	inactive	inactive	inactive	inactive	inactive	inactive	inactive	inactive	–	–	–	inactive	–	inactive	–	–	inactive	inactive	–	–
CC(=O)Nc1c(I)c(NC(C)=O)c(I)c(C(=O)O)c1I	inactive	inactive	inactive	inactive	inactive	inactive	inactive	inactive	–	–	–	inactive	inactive	–	inactive	–	inactive	inactive	–	–
F[B-](F)(F)F	inactive and 31.1 µM (active)	inactive	inactive	inactive	inactive	inactive	inactive	inactive	–	inactive	inactive	inactive	inactive	–	inactive	inactive	inactive	inactive	–	–
O=C(O)CCC(=O)O	inactive	inactive	inactive	inactive	inactive	inactive	inactive	42.1 µM (active) and inactive	inactive	inactive	inactive	inactive	inactive	inactive	inactive	inactive	inactive	inactive	–	–
C/C=C/c1ccc(OC)cc1	inactive	inactive	inactive	inactive	inactive	inactive	inactive	inactive	inactive	inactive	inactive	–	inactive	inactive	inactive	inactive	inactive	inactive	–	–
C=C(C)C(=O)OCC(C)O (stereo not given)	inactive	inactive	inactive	inactive	inactive	inactive	inactive	inactive	inactive	inactive	–	inactive	inactive	inactive	inactive	inactive	inactive	inactive	–	–
Cc1cccc(C)c1	inactive	inactive	inactive	inactive	inactive	inactive	inactive	inactive	inactive	inactive	inactive	–	inactive	–	inactive	inactive	inactive	inactive	–	–
